The text below walks through data of PubChem BioAssay (NCI).

Assay [1] in a line: NCI Yeast Anticancer Drug Screen. Data for the rad50 strain (AID 155).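 Further: 0% = growth of vehicle-only cultures of the same strain.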 The note with it: S. cerevisiae rad50 strain growth inhibition, active compounds read high. The essentials:
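Yeast carrying a defined DNA repair defect were exposed to test compounds, and growth was compared with vehicle-treated controls to give percent inhibition.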

A short description of assay [2]: NCI Yeast Anticancer Drug Screen. Data for the mec2-1 strain (AID 157). The note with it: S. cerevisiae mec2-1 strain, active compounds read high. The procedure, abridged: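 Mutant yeast (mec2-1) grown with compound; growth inhibition relative to vehicle control reported.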
Assay [3] is described as follows: NCI Yeast Anticancer Drug Screen. Data for the sgs1 mgt1 strain (AID 161).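 Further: 0% = growth of cultures given vehicle only.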 The following applies: S. cerevisiae sgs1 mgt1 strain, active compounds read high. The essentials: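 Compounds are added to genetically altered yeast, and growth is compared with cultures given vehicle alone to give percent inhibition.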
Assay [4] is described as follows: NCI Yeast Anticancer Drug Screen. Data for the cln2 rad14 strain (AID 165).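 Further: 0% = growth equal to vehicle treated cultures.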 The following applies: S. cerevisiae cln2 rad14 strain, active compounds read high. The essentials:
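Readout is yeast growth inhibition versus vehicle-treated controls, using a strain with cln2 and rad14 alterations exposed to compound.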

The nature of assay [5]: NCI Yeast Anticancer Drug Screen. Data for the bub3 strain (AID 167). The note with it: S. cerevisiae bub3 mutant strain, active compounds read high. The essentials:
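Compounds were applied to a genetically altered yeast strain carrying a cell-cycle control defect. Growth inhibition was scored against vehicle-treated controls.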

The nature of assay [6]: NCI Yeast Anticancer Drug Screen. Data for the mlh1 rad18 strain (AID 175). The following applies: S. cerevisiae mlh1 rad18 strain growth inhibition, active compounds read high. The procedure, abridged:
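Genetically defined yeast (DNA repair-deficient) exposed to compounds; growth inhibition determined relative to vehicle.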

Where [7] appears, read: at 5.0 µM (retest, dose inferred, filed as 0.5).
Setting [8] is: at 50.0 µM (retest, dose inferred, filed as 5.0).

About 79,000 compounds went through this panel and 15% of them were active in at least one assay; those are over-represented in the sample as a whole. A number with no mark means an inactive call. Calls of active or inactive are those of the source. No stated cut-off is given here; in the data, active means growth inhibition above about 70%; inactive means the rest.

With `CN(C)c1ccccc1CC(c1c[nH]c2ccccc12)c1c[nH]c2ccccc12`, the growth inhibition in assay [1] (setting [7]) was 82% (active); in assay [1] (setting [8]), 90% (active); in assay [1] (at 50.0 µM), 84.8% (active); in assay [2] (setting [7]) it was 73% (active); in assay [2] (setting [8]), 93% (active); in assay [2] (at 50.0 µM), 89.5% (active). Besides, the growth inhibition is 67% in assay [3] (setting [7]); 91% (active) in assay [3] (setting [8]); 87.6% (active) in assay [3] (at 50.0 µM); 50% in assay [4] (setting [7]); 94% (active) in assay [4] (setting [8]); 86.2% (active) in assay [4] (at 50.0 µM). The growth inhibition in assay [5] (setting [7]) was 66%; in assay [5] (setting [8]), 91% (active); in assay [5] (at 50.0 µM), 85.2% (active); in assay [6] (setting [7]), 92% (active); in assay [6] (setting [8]), 87% (active); in assay [6] (at 50.0 µM) it was 82% (active).
In the case of `COc1ccc(NC2Oc3cc4c(cc3C(c3cccc(OC)c3OC)C2C)OCO4)cc1` (stereo not given), the growth inhibition is -24% in assay [1] (setting [7]); 17% in assay [1] (setting [8]); 48% in assay [1] (at 50.0 µM); -13% in assay [2] (setting [7]); -15% in assay [2] (setting [8]); 49.5% in assay [2] (at 50.0 µM). In addition, the growth inhibition in assay [3] (setting [7]) is -6%; in assay [3] (setting [8]), -1%; in assay [3] (at 50.0 µM), 47.9%; in assay [4] (setting [7]), -10%; in assay [4] (setting [8]), 12%; in assay [4] (at 50.0 µM), 41.1%. Besides, the growth inhibition in assay [5] (setting [7]) was -32%; in assay [5] (setting [8]), 13%; in assay [5] (at 50.0 µM) it was 65.3%; in assay [6] (setting [7]), -19%; in assay [6] (setting [8]), 9%; in assay [6] (at 50.0 µM) it was 71.3% (active).
As to `CCCCCN(CCCCC)CCCNc1ccc(C)c2sc3ccccc3c(=O)c12`, the growth inhibition is 98% (active) in assay [1] (setting [7]); 96% (active) in assay [1] (setting [8]); 98.4% (active) in assay [1] (at 50.0 µM); 99% (active) in assay [2] (setting [7]); 98% (active) in assay [2] (setting [8]); 99% (active) in assay [2] (at 50.0 µM). Besides, the growth inhibition in assay [3] (setting [7]) was 99% (active); in assay [3] (setting [8]), 98% (active); in assay [3] (at 50.0 µM) it was 99% (active); in assay [4] (setting [7]), 99% (active); in assay [4] (setting [8]), 95% (active); in assay [4] (at 50.0 µM) it was 95% (active). Besides, the growth inhibition in assay [5] (setting [7]) was 99% (active); in assay [5] (setting [8]), 96% (active); in assay [5] (at 50.0 µM), 98% (active); in assay [6] (setting [7]) it was 99% (active); in assay [6] (setting [8]), 97% (active); in assay [6] (at 50.0 µM) it was 97.5% (active).
Take `Cc1ccc(N2CC(O)CN(c3ccc(C)cc3)CC(O)C2)cc1` (stereo not given): the growth inhibition in assay [1] (setting [7]) is 0%; in assay [1] (setting [8]) it was 3%; in assay [1] (at 50.0 µM), 20.4%; in assay [2] (setting [7]) it was -7%; in assay [2] (setting [8]), -13%; in assay [2] (at 50.0 µM) it was 18.1%. For the same compound, the growth inhibition in assay [3] (setting [7]) was -29%; in assay [3] (setting [8]), 1%; in assay [3] (at 50.0 µM), 24.9%; in assay [4] (setting [7]), 6%; in assay [4] (setting [8]), -10%; in assay [4] (at 50.0 µM), 6.55%. Also, the growth inhibition was 3% in assay [5] (setting [7]); 1% in assay [5] (setting [8]); 15.3% in assay [5] (at 50.0 µM); 33% in assay [6] (setting [7]); 0% in assay [6] (setting [8]); 23.2% in assay [6] (at 50.0 µM).
With `COC1CC(OC(=O)c2ccccc2)C(OC(=O)c2ccccc2)C(C)O1` (stereo not given), the growth inhibition is -5% in assay [1] (setting [7]); -4% in assay [1] (setting [8]); 9.1% in assay [1] (at 50.0 µM); -2% in assay [2] (setting [7]); -2% in assay [2] (setting [8]); 6.1% in assay [2] (at 50.0 µM). For the same compound, the growth inhibition in assay [3] (setting [7]) was -2%; in assay [3] (setting [8]), -1%; in assay [3] (at 50.0 µM), 7.75%; in assay [4] (setting [7]), -4%; in assay [4] (setting [8]) it was -12%; in assay [4] (at 50.0 µM), -16.4%. Moreover, the growth inhibition in assay [5] (setting [7]) was 44%; in assay [5] (setting [8]), 64%; in assay [5] (at 50.0 µM), 83.9% (active); in assay [6] (setting [7]), -1%; in assay [6] (setting [8]) it was 2%; in assay [6] (at 50.0 µM), 1.9%.
Regarding `COc1nc2c(ccn2C2OC(COC(C)=O)C(OC(C)=O)C(OC(C)=O)C2OC(C)=O)c(=O)n1C` (stereo not given), the growth inhibition in assay [1] (setting [7]) was 2%; in assay [1] (setting [8]) it was -2%; in assay [1] (at 50.0 µM) it was 15.2%; in assay [2] (setting [7]) it was 1%; in assay [2] (setting [8]) it was -4%; in assay [2] (at 50.0 µM), 14.8%. In addition, the growth inhibition is -5% in assay [3] (setting [7]); -5% in assay [3] (setting [8]); 4.45% in assay [3] (at 50.0 µM); -2% in assay [4] (setting [7]); -3% in assay [4] (setting [8]); 2.35% in assay [4] (at 50.0 µM). For the same compound, the growth inhibition is -2% in assay [5] (setting [7]); -8% in assay [5] (setting [8]); -5.9% in assay [5] (at 50.0 µM); 1% in assay [6] (setting [7]); -2% in assay [6] (setting [8]); 2.15% in assay [6] (at 50.0 µM).
For the compound `O=C(Oc1c(Cl)cc(Cl)c(Cl)c1Cl)Oc1c(Cl)cc(Cl)c(Cl)c1Cl`, the growth inhibition in assay [1] (setting [7]) was 4%; in assay [1] (setting [8]) it was 1%; in assay [1] (at 50.0 µM), -1.15%; in assay [2] (setting [7]), 5%; in assay [2] (setting [8]), 4%; in assay [2] (at 50.0 µM) it was 15.2%. Also, the growth inhibition in assay [3] (setting [7]) was 6%; in assay [3] (setting [8]), -11%; in assay [3] (at 50.0 µM) it was 0.3%; in assay [4] (setting [7]), 6%; in assay [4] (setting [8]), -11%; in assay [4] (at 50.0 µM), 6.85%. The growth inhibition in assay [5] (setting [7]) was 4%; in assay [5] (setting [8]) it was 0%; in assay [5] (at 50.0 µM), 70% (active); in assay [6] (setting [7]), 1%; in assay [6] (setting [8]), -1%; in assay [6] (at 50.0 µM), 0.15%.
Regarding `CCOC(=O)CSC(=S)Nc1ccc(Cl)cc1`, the growth inhibition in assay [1] (setting [7]) was 0%; in assay [1] (setting [8]), 88% (active); in assay [1] (at 50.0 µM) it was 88.9% (active); in assay [2] (setting [7]), -2%; in assay [2] (setting [8]) it was 91% (active); in assay [2] (at 50.0 µM) it was 21.1%. The growth inhibition in assay [3] (setting [7]) is 5%; in assay [3] (setting [8]), 95% (active); in assay [3] (at 50.0 µM) it was 87.5% (active); in assay [4] (setting [7]), -5%; in assay [4] (setting [8]), 36%; in assay [4] (at 50.0 µM) it was -26.8%. The growth inhibition was -9% in assay [5] (setting [7]); 61% in assay [5] (setting [8]); 50.5% in assay [5] (at 50.0 µM); 6% in assay [6] (setting [7]); 98% (active) in assay [6] (setting [8]); 93.7% (active) in assay [6] (at 50.0 µM).
With `O=C(O)COc1c(Cl)c(Cl)c(Cl)c(Cl)c1Cl.[Cu+2]`, the growth inhibition in assay [1] (setting [7]) was 28%; in assay [1] (setting [8]), 98% (active); in assay [1] (at 50.0 µM), 88% (active); in assay [2] (setting [7]) it was 20%; in assay [2] (setting [8]) it was 99% (active); in assay [2] (at 50.0 µM) it was 93.7% (active). Further, the growth inhibition in assay [3] (setting [7]) was 42%; in assay [3] (setting [8]) it was 99% (active); in assay [3] (at 50.0 µM) it was 92.7% (active); in assay [4] (setting [7]), 7%; in assay [4] (setting [8]), 99% (active); in assay [4] (at 50.0 µM) it was 86% (active). Also, the growth inhibition was 9% in assay [5] (setting [7]); 99% (active) in assay [5] (setting [8]); 89.2% (active) in assay [5] (at 50.0 µM); 22% in assay [6] (setting [7]); 99% (active) in assay [6] (setting [8]); 86.3% (active) in assay [6] (at 50.0 µM).
As for `Cc1cccc(/C=N\OCCc2ccccc2)n1`, the growth inhibition in assay [1] (setting [7]) was 0%; in assay [1] (setting [8]), 85% (active); in assay [1] (at 50.0 µM), -3.05%; in assay [2] (setting [7]), -6%; in assay [2] (setting [8]), 53%; in assay [2] (at 50.0 µM), 80.2% (active). For the same compound, the growth inhibition is 1% in assay [3] (setting [7]); 84% (active) in assay [3] (setting [8]); 16.6% in assay [3] (at 50.0 µM); -14% in assay [4] (setting [7]); 21% in assay [4] (setting [8]); -14.1% in assay [4] (at 50.0 µM). The growth inhibition in assay [5] (setting [7]) is 2%; in assay [5] (setting [8]) it was 94% (active); in assay [5] (at 50.0 µM), 47.7%; in assay [6] (setting [7]), -2%; in assay [6] (setting [8]), 88% (active); in assay [6] (at 50.0 µM) it was 32.8%.
